Only some compounds are listed: those with a hit (about 0.34% of all), similar ones and a draw of the others.
Vif-A3G inh: blocks the Vif interaction with human APOBEC3G | Q9HC16 | HeLa A3G-eYFP + Vif (tagged APOBEC3G with the HIV-1 protein that degrades it), YFP fluorescence, overnight | Potency, µM (doses to about 46.1 µM), for inactives: top-dose activity, negative = active, most hits filed as inhibitors | hit rate 0.076% among 410,000 | AID 602310; also: % is scaled to controls: 0 for no effect and ±100 for the full control effect; nearly all actives have a fitted effect of over 60% in size
Target sequence (Q9HC16 whole entry, looked up): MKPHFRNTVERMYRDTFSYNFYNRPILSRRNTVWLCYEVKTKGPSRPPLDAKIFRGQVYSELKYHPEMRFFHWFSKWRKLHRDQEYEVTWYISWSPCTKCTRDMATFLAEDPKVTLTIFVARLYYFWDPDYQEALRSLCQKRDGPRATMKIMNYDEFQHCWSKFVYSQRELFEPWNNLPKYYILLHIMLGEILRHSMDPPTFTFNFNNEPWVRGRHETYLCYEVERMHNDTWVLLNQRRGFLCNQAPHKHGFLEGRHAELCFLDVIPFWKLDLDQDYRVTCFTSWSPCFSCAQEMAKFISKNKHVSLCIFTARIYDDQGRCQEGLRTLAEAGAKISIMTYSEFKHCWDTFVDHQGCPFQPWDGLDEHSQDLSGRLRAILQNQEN
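HeLa cells stably expressing Vif and C-terminally eYFP-tagged A3G, seeded overnight at 37 deg C, then exposed to compound by pintool overnight at 37 deg C. Rise in yellow fluorescence (Ex 488/Em 500-530, Acumen) marks blocked Vif-driven A3G degradation.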
Vif-APOBEC3F blk: Vif-A3F binding inhibition; HeLa A3F-eYFP + Vif (tagged APOBEC3F with the HIV-1 protein that degrades it), YFP fluorescence increase; Potency, µM (highest dose often 46.1 µM), inactives show at the highest dose activity, negative = active; hit rate 0.2% among 390,000; also: % of control where 0% means no effect; nearly all actives have a fitted effect of over 65% in size
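HeLa cells stably expressing A3F-eYFP plus Vif, plated and incubated overnight at 37 deg C, then exposed to compounds overnight at 37 deg C. Blocked degradation read as raised yellow fluorescence (Ex 488/Em 500-530).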
Epigenetic derep: regulators of epigenetic silencing causing reporter derepression in mouse cells | murine LDR cells, GFP reporter derepression, 30 h | Potency, µM (highest dose often 53.9 µM), for inactives: top-dose GFP activation, usual class: activators | hit rate 0.2% among 280,000 | AID 1865; also: % of control where 0% means no effect; nearly all actives have a fitted effect of over 60% in size
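Readout is the number of GFP-expressing murine LDR cells, counted by cytometry following washing. Cells were treated with compound for 30 h at 37 C; the stably integrated CMV-GFP locus is normally silent.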
* hit, by the source's call; [ ] = another dose, or the depositor's remark. Calls follow the shape of the dose curve; as a rule, active = well fitted curve in the direction sought with a large enough effect; inconclusive = small, poorly fitted or top-dose-only effect, or another doubt; inactive = no such curve, though single readings can be large; an effect the other way counts as inactive or inconclusive. Potency is read from the fitted curve at half-maximal effect.

How did C/C(=N\NC(=O)c1ccccc1F)c1ccc2c(c1)Nc1ccccc1S2 do in these assays?
Vif-A3G inh: -23%; Vif-APOBEC3F blk: inconclusive; Epigenetic derep: 11µM*

Results for Cc1ccc2nc(NS(=O)(=O)c3ccc(Cl)cc3)c(Nc3ccc(C(=O)O)cc3)nc2c1 ?
Vif-A3G inh: -3%; Vif-APOBEC3F blk: 4.5µM*; Epigenetic derep: -2%

How did O=C(Nc1ccc(OC(F)(F)F)cc1)c1nc2ccccc2nc1N1CCCCC1 do in these assays?
Vif-A3G inh: -2%; Vif-APOBEC3F blk: 0%; Epigenetic derep: 6%

How did C(=C\c1ccnc2ccccc12)/c1ccnc2ccccc12 do in these assays?
Vif-A3G inh: -3%

How did CCCN1C(=O)/C(=C\C=C2/Sc3ccccc3N2CCO)SC1=S do in these assays?
Vif-A3G inh: 1%; Vif-APOBEC3F blk: -20%; Epigenetic derep: inconclusive

What do the screens show for `COc1cc(/C=C2\SC(=S)N(NC(=O)c3ccc(O)c(OC)c3)C2=O)ccc1O`?
Vif-A3G inh: -19%; Vif-APOBEC3F blk: 10µM*

How did O=c1oc2ccc3ccccc3c2cc1-c1nnc(-c2ccccc2)o1 do in these assays?
Vif-A3G inh: 3%; Vif-APOBEC3F blk: -4%; Epigenetic derep: -1%

How did Cc1ccccc1NC(=O)c1sc2nc3c(c(-c4ccco4)c2c1N)CCC3 do in these assays?
Vif-A3G inh: 13µM*; Vif-APOBEC3F blk: inconclusive; Epigenetic derep: 3%

Results for O=C(C[n+]1ccccc1Br)c1ccc(F)cc1 ?
Vif-A3G inh: 6%

How did Cn1cc(/C=C2\SC(=O)N(c3ccc(O)cc3)C2=O)c2ccccc21 do in these assays?
Vif-A3G inh: -14%; Vif-APOBEC3F blk: inconclusive; Epigenetic derep: 12%

Results for Cc1cccc(CCn2c(=O)c3ccccc3n(Cc3ccccc3C)c2=O)c1 ?
Vif-A3G inh: -3%; Vif-APOBEC3F blk: -4%; Epigenetic derep: 0%

Results for Cc1ccc(NC(=O)c2ccc(NCc3ccco3)c([N+](=O)[O-])c2)cc1Cl ?
Vif-A3G inh: inconclusive; Vif-APOBEC3F blk: 8.9µM*; Epigenetic derep: -1%

How did CCOC(=O)/C(C#N)=C\c1ccc(CC)s1 do in these assays?
Vif-A3G inh: 0%; Vif-APOBEC3F blk: -8%; Epigenetic derep: 2%

What do the screens show for `COc1ccc2oc(=Nc3ccccc3)c(-c3nc4ccccc4[nH]3)cc2c1`?
Vif-A3G inh: -28%; Vif-APOBEC3F blk: 11µM*; Epigenetic derep: -1%

What do the screens show for `CCCn1nc(NC(=O)c2cccc(Cl)c2)c2cc3cccc(C)c3nc21`?
Vif-A3G inh: -5%; Vif-APOBEC3F blk: inconclusive; Epigenetic derep: 16µM*

What do the screens show for `COc1cccc2cc(-c3nc4ccccc4[nH]3)c(=O)oc12`?
Vif-A3G inh: 2%; Vif-APOBEC3F blk: 4%

How did Cc1[nH]c2ccccc2c1/C=C/c1ccc2ccccc2n1 do in these assays?
Vif-A3G inh: 11µM*

What do the screens show for `CC(C)c1ccc(Nc2nc3c(S(=O)(=O)c4ccc(Br)cc4)nnn3c3ccsc23)cc1`?
Vif-A3G inh: 5%; Vif-APOBEC3F blk: 6%; Epigenetic derep: -3%

Results for COc1ccc(NC(=O)c2oc3ccccc3c2NC(=O)C23CC4CC(CC(C4)C2)C3)cc1 ?
Vif-A3G inh: 0%; Vif-APOBEC3F blk: 6%; Epigenetic derep: -4%

What do the screens show for `Cc1ccc2nc(CN3CCN(S(=O)(=O)c4ccc(F)cc4)CC3)oc2c1`?
Vif-A3G inh: 2%; Vif-APOBEC3F blk: -1%; Epigenetic derep: -3%

Results for COc1ccccc1N1CCN(C(=O)c2ccc(Nc3nc4ccccc4n4nnnc34)cc2)CC1 ?
Vif-A3G inh: -8%; Vif-APOBEC3F blk: inconclusive; Epigenetic derep: -3%

How did O=C(NC1CC1)c1cccc2c1C(=O)c1ccc(N3CCC(Cc4ccccc4)CC3)cc1S2(=O)=O do in these assays?
Vif-A3G inh: inconclusive; Vif-APOBEC3F blk: 22µM*

How did N#CC(C#N)=C1C=CC=CN1/C(=C\c1ccco1)C(=O)c1ccccc1 do in these assays?
Vif-A3G inh: inconclusive; Vif-APOBEC3F blk: 20µM*; Epigenetic derep: 8%

How did N#CC(C#N)=C1C=CC=CN1/C(=C\c1ccco1)C(=O)c1ccc(Br)cc1 do in these assays?
Vif-A3G inh: -23%; Vif-APOBEC3F blk: inconclusive; Epigenetic derep: inconclusive

Results for COc1cccc(NC(=O)c2sc3nc(C)c(C(=O)Nc4ccc(C)cc4C)c(-c4ccco4)c3c2N)c1 ?
Vif-A3G inh: -21%; Vif-APOBEC3F blk: inconclusive; Epigenetic derep: 1%

How did O=C1/C(=C\c2cccc(O)c2)SC(=S)N1Cc1ccccc1 do in these assays?
Vif-A3G inh: -14%; Vif-APOBEC3F blk: -15%

Results for COCc1cc(O)c(O)c(O)c1-c1c(COC)cc(O)c(O)c1O ?
Vif-A3G inh: 1%; Epigenetic derep: 1%

How did O=C(NC1CCCCC1)c1cccc2c1C(=O)c1ccc(N3CCCC3)cc1S2(=O)=O do in these assays?
Vif-A3G inh: -11%; Vif-APOBEC3F blk: -14%

Results for CC(C)Oc1ccccc1-c1nc(SCC(=O)c2ccc(F)cc2)n[nH]1 ?
Vif-A3G inh: -11%; Vif-APOBEC3F blk: -2%; Epigenetic derep: -2%

How did CC1CCN(Cc2c(O)ccc3c(=O)c(-c4cccc(Cl)c4)c(C(F)(F)F)oc23)CC1 do in these assays?
Vif-A3G inh: 3%; Vif-APOBEC3F blk: -3%; Epigenetic derep: -1%

Results for Oc1ccc(CN2CCC(Cc3ccccc3)CC2)c2cccnc12 ?
Vif-A3G inh: 5%; Vif-APOBEC3F blk: 0%; Epigenetic derep: inconclusive

How did Nc1nc(-c2ccccc2)c(-c2ccccc2)n1N do in these assays?
Vif-A3G inh: -12%; Vif-APOBEC3F blk: inconclusive

Results for Clc1ccccc1/C=N/NC1=Nc2cccc3cccc1c23 ?
Vif-A3G inh: inconclusive; Vif-APOBEC3F blk: 5.6µM*; Epigenetic derep: inconclusive

How did CCc1ccc(C(=O)NC(=S)Nc2ccc(N3CCOCC3)cc2)cc1 do in these assays?
Vif-A3G inh: 1%; Vif-APOBEC3F blk: 10µM*; Epigenetic derep: -3%

What do the screens show for `CCS(=O)(=O)N1CCc2cc(C(=O)N3CCN(c4ccccc4)CC3)ccc21`?
Vif-A3G inh: 0%; Vif-APOBEC3F blk: 1%; Epigenetic derep: 8%

How did CCN1C(=O)/C(=C/C=C2/Sc3ccccc3N2CCO)SC1=S do in these assays?
Vif-A3G inh: -11%; Vif-APOBEC3F blk: -30%; Epigenetic derep: 0%

How did COc1cc(/C=C2\SC(=S)N(NC(=O)c3ccccc3OC)C2=O)ccc1O do in these assays?
Vif-A3G inh: -3%; Vif-APOBEC3F blk: 22µM*

Results for O=C(CSc1n[nH]c(-c2ccc(F)cc2)n1)N1CCN(c2ccc(F)cc2)CC1 ?
Vif-A3G inh: 3%; Vif-APOBEC3F blk: 6%; Epigenetic derep: -1%

What do the screens show for `CN(N=O)c1ccc2c(c1)Cc1ccccc1-2`?
Vif-A3G inh: -10%

What do the screens show for `CC(C)c1ccc(C(=O)C[N+]2(C)CCOCC2)cc1`?
Vif-A3G inh: -3%

How did C(=C\c1ccnc2ccccc12)/c1cccnc1 do in these assays?
Vif-A3G inh: -3%

Results for CCc1ccc(CNc2ncnc3onc(-c4ccc(Cl)cc4)c23)cc1 ?
Vif-A3G inh: 1%; Vif-APOBEC3F blk: -13%; Epigenetic derep: -3%

Results for CCOc1ccc2nc(NC(=O)c3nc(SC)ncc3Cl)sc2c1 ?
Vif-A3G inh: 2%; Vif-APOBEC3F blk: -4%; Epigenetic derep: -1%

Results for CCC(=O)Nc1ccc2nc3c(=O)n(C)c(=O)n(C)c3nc2c1 ?
Vif-A3G inh: -2%; Vif-APOBEC3F blk: -5%; Epigenetic derep: 0%
